About 7,900 targets were measured; listed, in parts, are those with a hit and a random draw of the rest. About 0.6% of all pairs of compound and target were hits. Values without a mark were called inactive.
Each target was assayed with CC1=C(SC2=C1C(=N[C@H](C3=NN=C(N32)C)CC(=O)N)C4=CC=C(C=C4)Cl)C (assay: log2 fold change, soluble protein after heating vs DMSO (PISA); higher = thermal stabilisation; K562 cells, 10 uM, 30 min; active = over 0.2 and 3.5 SD of the protein, either way, in both replicates (recomputed)).
Method in brief: (§1)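 K562 cells at 2×10^6 cells/mL were exposed to 10 μM compound for 30 min, then aliquots were heated for 3 min across 48°C-58°C, pooled, and extracted in PBS containing 0.5% NP-40 at 4°C. The supernatant after 21,000xg for 90 min was taken as soluble protein and measured by TMTpro 16plex LC-MS/MS with channel sums equalised. Thermal stability is reported relative to control samples, with values from duplicates. Fold changes are given on a log2 scale.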

Sequence of UniProt Q7Z7G8 (Q7Z7G8 whole entry, looked up): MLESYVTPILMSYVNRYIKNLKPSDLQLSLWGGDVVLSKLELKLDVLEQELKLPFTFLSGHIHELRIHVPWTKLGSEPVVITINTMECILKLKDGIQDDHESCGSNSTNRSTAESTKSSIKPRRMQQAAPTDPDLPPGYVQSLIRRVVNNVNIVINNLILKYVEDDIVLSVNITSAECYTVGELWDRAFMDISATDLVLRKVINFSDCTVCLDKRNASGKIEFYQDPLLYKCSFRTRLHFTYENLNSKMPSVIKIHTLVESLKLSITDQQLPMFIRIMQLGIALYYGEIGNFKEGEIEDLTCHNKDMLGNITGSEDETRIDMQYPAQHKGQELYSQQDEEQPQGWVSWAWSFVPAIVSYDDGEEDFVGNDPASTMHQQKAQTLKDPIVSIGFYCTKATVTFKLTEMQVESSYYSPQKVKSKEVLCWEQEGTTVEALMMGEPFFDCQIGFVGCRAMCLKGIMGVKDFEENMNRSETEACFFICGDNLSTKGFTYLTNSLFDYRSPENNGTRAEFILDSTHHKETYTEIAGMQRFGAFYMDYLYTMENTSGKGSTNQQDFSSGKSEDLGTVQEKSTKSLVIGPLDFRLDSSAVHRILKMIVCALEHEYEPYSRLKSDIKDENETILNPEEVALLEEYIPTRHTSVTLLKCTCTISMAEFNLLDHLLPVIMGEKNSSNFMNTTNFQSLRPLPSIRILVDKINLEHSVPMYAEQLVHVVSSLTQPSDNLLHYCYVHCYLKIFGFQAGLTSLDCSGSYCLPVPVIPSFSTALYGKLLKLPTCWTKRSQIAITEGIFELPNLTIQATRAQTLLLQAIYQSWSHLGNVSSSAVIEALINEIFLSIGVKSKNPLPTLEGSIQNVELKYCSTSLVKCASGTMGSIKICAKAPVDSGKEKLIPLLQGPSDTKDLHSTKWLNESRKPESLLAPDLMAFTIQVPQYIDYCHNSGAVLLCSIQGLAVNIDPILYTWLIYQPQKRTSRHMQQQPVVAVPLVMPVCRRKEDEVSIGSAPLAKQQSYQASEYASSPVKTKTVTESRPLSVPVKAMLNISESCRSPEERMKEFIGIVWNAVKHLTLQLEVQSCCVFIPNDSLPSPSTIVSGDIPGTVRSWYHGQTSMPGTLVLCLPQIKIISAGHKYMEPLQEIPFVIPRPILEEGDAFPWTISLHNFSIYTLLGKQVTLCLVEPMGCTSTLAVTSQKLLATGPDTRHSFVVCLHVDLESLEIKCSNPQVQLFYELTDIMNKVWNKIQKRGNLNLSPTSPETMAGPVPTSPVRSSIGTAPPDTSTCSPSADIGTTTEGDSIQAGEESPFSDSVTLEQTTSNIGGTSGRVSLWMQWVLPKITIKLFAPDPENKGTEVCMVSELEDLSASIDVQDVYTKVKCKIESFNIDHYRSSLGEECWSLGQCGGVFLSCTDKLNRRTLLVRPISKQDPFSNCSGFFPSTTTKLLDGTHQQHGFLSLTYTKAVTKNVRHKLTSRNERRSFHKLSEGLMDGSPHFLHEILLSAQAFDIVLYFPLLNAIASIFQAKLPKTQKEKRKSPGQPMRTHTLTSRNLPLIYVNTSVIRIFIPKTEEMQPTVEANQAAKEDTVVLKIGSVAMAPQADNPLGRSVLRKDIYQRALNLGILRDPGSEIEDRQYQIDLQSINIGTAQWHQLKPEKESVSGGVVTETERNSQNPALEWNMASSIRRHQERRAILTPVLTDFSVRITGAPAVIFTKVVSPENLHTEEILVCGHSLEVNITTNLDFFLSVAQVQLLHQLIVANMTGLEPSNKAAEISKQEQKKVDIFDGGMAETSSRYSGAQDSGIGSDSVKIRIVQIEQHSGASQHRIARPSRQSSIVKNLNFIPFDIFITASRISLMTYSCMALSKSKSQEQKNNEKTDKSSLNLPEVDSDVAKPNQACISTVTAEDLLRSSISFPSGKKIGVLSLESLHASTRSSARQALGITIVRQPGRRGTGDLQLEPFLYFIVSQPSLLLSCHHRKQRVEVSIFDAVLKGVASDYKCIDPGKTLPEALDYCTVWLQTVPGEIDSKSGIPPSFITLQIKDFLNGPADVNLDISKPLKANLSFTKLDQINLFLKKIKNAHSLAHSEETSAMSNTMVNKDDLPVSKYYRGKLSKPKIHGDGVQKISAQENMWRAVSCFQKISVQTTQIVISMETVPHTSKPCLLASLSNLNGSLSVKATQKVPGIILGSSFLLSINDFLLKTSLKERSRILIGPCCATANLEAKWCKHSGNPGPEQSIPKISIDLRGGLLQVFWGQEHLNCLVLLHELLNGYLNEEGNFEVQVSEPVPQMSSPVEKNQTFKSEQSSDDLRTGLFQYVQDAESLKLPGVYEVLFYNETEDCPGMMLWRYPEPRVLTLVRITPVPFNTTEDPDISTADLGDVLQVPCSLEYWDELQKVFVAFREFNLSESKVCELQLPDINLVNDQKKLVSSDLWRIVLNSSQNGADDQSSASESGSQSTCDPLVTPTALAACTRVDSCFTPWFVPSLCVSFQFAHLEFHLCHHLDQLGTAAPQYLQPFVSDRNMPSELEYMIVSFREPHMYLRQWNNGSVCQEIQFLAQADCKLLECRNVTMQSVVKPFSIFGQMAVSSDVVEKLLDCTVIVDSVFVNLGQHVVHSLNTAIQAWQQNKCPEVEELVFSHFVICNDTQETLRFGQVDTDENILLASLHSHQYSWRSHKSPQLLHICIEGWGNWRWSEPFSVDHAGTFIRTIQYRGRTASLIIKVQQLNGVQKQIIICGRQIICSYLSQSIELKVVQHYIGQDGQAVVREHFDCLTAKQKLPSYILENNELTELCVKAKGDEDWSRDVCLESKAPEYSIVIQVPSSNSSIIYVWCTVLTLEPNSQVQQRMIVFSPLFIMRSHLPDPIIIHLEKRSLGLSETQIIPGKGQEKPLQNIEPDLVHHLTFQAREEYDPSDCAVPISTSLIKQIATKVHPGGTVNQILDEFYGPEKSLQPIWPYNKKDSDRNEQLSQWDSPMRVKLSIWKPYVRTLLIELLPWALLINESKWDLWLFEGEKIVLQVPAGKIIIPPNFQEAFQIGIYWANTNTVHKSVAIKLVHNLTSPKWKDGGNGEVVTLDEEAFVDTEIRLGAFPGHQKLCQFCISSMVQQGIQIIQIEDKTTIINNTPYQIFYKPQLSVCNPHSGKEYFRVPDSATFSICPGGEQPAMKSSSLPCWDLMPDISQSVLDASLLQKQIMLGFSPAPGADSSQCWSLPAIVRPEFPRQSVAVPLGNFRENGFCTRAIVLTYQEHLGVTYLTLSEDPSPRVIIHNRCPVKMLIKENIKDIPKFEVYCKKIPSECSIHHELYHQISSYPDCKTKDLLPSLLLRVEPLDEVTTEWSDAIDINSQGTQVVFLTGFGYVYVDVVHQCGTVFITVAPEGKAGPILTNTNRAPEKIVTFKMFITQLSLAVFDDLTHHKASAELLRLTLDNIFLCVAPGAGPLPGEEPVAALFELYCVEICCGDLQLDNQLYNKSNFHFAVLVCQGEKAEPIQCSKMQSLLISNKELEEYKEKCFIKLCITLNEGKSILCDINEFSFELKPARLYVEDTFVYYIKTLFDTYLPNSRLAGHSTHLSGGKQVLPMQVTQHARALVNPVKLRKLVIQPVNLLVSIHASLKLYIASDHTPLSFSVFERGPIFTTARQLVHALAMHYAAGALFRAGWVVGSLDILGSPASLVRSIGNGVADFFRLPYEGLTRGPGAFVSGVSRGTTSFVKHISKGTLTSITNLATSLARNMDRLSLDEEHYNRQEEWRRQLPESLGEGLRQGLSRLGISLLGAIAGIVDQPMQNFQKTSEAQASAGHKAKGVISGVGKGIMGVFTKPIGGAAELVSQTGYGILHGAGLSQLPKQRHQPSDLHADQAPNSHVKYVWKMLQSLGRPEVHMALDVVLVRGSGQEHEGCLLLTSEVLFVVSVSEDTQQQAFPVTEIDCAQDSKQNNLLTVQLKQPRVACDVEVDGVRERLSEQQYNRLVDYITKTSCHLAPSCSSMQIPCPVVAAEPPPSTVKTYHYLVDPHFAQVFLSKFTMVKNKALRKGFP
Sequence of UniProt Q9UBK9 (Q9UBK9 whole entry, looked up): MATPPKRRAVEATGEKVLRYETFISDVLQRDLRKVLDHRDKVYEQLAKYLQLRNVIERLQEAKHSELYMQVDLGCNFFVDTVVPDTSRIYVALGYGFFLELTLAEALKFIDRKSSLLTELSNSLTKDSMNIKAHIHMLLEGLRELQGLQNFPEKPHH
Sequence of UniProt O00258 (O00258 whole entry, looked up): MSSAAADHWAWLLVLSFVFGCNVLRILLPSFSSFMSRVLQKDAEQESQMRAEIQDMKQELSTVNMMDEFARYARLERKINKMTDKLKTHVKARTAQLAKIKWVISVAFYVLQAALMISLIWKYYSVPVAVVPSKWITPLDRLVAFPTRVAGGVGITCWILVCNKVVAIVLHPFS
Sequence of UniProt Q8N2K1 (Q8N2K1 whole entry, looked up): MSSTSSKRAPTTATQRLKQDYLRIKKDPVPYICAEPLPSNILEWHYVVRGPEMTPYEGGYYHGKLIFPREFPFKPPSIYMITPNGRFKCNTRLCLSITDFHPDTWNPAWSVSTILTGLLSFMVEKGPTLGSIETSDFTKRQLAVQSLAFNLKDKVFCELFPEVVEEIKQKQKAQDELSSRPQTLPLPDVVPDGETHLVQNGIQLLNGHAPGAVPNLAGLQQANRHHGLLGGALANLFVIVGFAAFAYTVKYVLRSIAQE
Sequence of UniProt Q53S58 (Q53S58 whole entry, looked up): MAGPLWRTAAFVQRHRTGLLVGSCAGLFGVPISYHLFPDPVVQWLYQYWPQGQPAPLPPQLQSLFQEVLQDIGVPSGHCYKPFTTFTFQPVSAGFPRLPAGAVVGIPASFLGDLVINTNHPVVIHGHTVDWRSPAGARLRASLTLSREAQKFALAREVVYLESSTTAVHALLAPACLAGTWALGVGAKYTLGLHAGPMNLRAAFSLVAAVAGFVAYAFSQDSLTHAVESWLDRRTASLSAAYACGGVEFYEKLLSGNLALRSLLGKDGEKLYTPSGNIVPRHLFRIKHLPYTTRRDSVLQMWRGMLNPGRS
Sequence of UniProt Q9NX01 (Q9NX01 whole entry, looked up): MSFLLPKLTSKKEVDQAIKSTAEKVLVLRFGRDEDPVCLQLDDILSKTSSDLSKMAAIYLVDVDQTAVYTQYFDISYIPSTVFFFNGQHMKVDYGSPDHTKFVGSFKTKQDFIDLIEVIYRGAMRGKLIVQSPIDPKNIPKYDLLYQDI

Target | log2 fold change
WDR61 (UniProt Q9GZS3) | 0.04
TRIM28 (UniProt Q13263) | 0.029
UBAP2L isoform 1 (UniProt Q14157) | 0.004
UBR2 (UniProt Q8IWV8) | 0.04
UBE2J2 isoform 3 (UniProt Q8N2K1) | 0.078
VPS13B (UniProt Q7Z7G8) | -0.008
WRB (UniProt O00258) | -0.007
XPOT (UniProt O43592) | 0.06
UBE4B isoform 4 (UniProt O95155) | 0.03
VWA3B isoform 6 (UniProt Q502W6) | 0.069
VPS53 isoform 4 (UniProt Q5VIR6) | 0.02
UXT isoform 2 (UniProt Q9UBK9) | 0.063
TMEM189-UBE2V1 (UniProt I3L0A0) | 0.02

These targets were tested with CC1=C2C(=CC=C1)N=C(N(C2=O)C3=CC=CC=C3C)CN4C=NC5=C(N=CN=C54)N in the same assay as above.
Method in brief: as §1

Target | log2 fold change
TRAPPC8 (UniProt Q9Y2L5) | 0.046
VPS50 (UniProt Q96JG6) | 0.022
TMTC3 (UniProt Q6ZXV5) | 0.011
XRCC6 (UniProt P12956) | 0.114
UTP4 (UniProt Q969X6) | -0.044
WDR43 (UniProt Q15061) | 0.009
TMEM263 (UniProt Q8WUH6) | 0.156
TRIP10 (UniProt Q15642) | 0.081
UHRF1BP1L (UniProt A0JNW5) | 0.05
USP25 isoform 3 (UniProt Q9UHP3) | 0.068
TUBA4A (UniProt C9JJQ8) | 0
TOE1 (UniProt Q96GM8) | -0.095
U2AF2 (UniProt P26368) | 0.045
WASHC5 (UniProt Q12768) | 0.09
VPS41 (UniProt P49754) | 0.152
TOP2A isoform 4 (UniProt P11388) | -0.703
TXNIP (UniProt Q9H3M7) | -0.012
TNFAIP8 isoform 4 (UniProt O95379) | 0.02

Target | log2 fold change
TXN2 (UniProt Q99757) | 0.039
VPS33B (UniProt Q9H267) | 0.03
TMEM177 (UniProt Q53S58) | -0.164
TXNL4B (UniProt Q9NX01) | -0.537 (active)
TXNRD1 (UniProt Q16881) | 0.023
WDR61 (UniProt Q9GZS3) | 0.077
TRIM28 (UniProt Q13263) | 0.017
UBAP2L isoform 1 (UniProt Q14157) | 0.059
UBR2 (UniProt Q8IWV8) | 0.009
UBE2J2 isoform 3 (UniProt Q8N2K1) | -0.106
VPS13B (UniProt Q7Z7G8) | 0.068
WRB (UniProt O00258) | -0.015
XPOT (UniProt O43592) | 0.083
UBE4B isoform 4 (UniProt O95155) | 0.019
VWA3B isoform 6 (UniProt Q502W6) | 0.162
VPS53 isoform 4 (UniProt Q5VIR6) | 0.049
UXT isoform 2 (UniProt Q9UBK9) | 0.065
TMEM189-UBE2V1 (UniProt I3L0A0) | 0.102

What follows are targets tested with Cc1sc2c(c1C)C(c1ccc(Cl)cc1)=N[C@@H](CC(=O)OC(C)(C)C)c1nnc(C)n1-2 in the same assay as above.
Method in brief: as §1

Target | log2 fold change
TRAPPC8 (UniProt Q9Y2L5) | 0.012
VPS50 (UniProt Q96JG6) | -0.013
TMTC3 (UniProt Q6ZXV5) | -0.034
XRCC6 (UniProt P12956) | -0.022
UTP4 (UniProt Q969X6) | 0.004
WDR43 (UniProt Q15061) | -0.009
TMEM263 (UniProt Q8WUH6) | -0.072
TRIP10 (UniProt Q15642) | 0.014
UHRF1BP1L (UniProt A0JNW5) | -0.027
USP25 isoform 3 (UniProt Q9UHP3) | -0.007
TUBA4A (UniProt C9JJQ8) | -0.011
TOE1 (UniProt Q96GM8) | 0.065
U2AF2 (UniProt P26368) | 0.044
WASHC5 (UniProt Q12768) | 0.003
VPS41 (UniProt P49754) | -0.017
TOP2A isoform 4 (UniProt P11388) | 0.252
TXNIP (UniProt Q9H3M7) | -0.039
TNFAIP8 isoform 4 (UniProt O95379) | -0.042

Target | log2 fold change
TXN2 (UniProt Q99757) | -0.079
VPS33B (UniProt Q9H267) | 0.008
TMEM177 (UniProt Q53S58) | -0.001
TXNL4B (UniProt Q9NX01) | -0.102
TXNRD1 (UniProt Q16881) | -0.031
WDR61 (UniProt Q9GZS3) | 0.032
TRIM28 (UniProt Q13263) | -0.012
UBAP2L isoform 1 (UniProt Q14157) | 0.001
UBR2 (UniProt Q8IWV8) | -0.014
UBE2J2 isoform 3 (UniProt Q8N2K1) | -0.014
VPS13B (UniProt Q7Z7G8) | -0.057
WRB (UniProt O00258) | 0.005
XPOT (UniProt O43592) | -0.002
UBE4B isoform 4 (UniProt O95155) | 0.006
VWA3B isoform 6 (UniProt Q502W6) | 0.129
VPS53 isoform 4 (UniProt Q5VIR6) | -0.006
UXT isoform 2 (UniProt Q9UBK9) | -0.005
TMEM189-UBE2V1 (UniProt I3L0A0) | -0.02
